Whole data set: some 33,000 sequences, median “E-score (-0.5 to 0.5)” near -0.043, cut for the highest 2% near 0.37. The list comes from a sample in which the highest values are over-represented; it also holds similar and randomly drawn sequences.
Biological target: T1, Upc2 (UniProt Q12151)
T1 sequence: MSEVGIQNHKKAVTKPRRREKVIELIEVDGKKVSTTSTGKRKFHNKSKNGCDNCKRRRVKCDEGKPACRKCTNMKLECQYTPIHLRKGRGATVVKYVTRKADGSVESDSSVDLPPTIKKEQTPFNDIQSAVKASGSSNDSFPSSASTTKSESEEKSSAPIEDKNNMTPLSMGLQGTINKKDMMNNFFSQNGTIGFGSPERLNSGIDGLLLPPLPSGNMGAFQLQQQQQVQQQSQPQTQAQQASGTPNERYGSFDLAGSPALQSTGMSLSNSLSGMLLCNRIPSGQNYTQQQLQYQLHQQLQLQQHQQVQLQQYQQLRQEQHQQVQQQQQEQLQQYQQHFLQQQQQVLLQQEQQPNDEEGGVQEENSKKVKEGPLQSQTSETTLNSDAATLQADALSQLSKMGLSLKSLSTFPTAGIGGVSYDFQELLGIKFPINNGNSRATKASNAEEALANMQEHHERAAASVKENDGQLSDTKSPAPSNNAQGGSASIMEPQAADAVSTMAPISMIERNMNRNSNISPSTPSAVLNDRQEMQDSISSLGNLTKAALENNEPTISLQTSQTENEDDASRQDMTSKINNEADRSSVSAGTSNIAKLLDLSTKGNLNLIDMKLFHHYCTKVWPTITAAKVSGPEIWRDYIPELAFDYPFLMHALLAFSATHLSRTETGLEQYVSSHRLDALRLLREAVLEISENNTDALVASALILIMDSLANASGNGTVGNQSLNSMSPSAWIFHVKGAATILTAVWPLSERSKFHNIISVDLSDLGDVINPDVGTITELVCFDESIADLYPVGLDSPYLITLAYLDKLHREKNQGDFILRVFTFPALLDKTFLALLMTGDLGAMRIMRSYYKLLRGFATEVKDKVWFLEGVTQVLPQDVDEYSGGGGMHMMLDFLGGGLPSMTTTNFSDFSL
Assay: PBM E-score (8-mer binding enrichment) (E-score (-0.5 to 0.5)); higher = stronger / more preferred TF binding
Details: protein concentration: 200 nM; construct: GST-full length
Procedure, shortened: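 Yeast transcription factors, full-length or as DNA-binding domains, were expressed with a GST tag using PURExpress in vitro transcription/translation. At about 100-200 nM they were applied to universal all-10-mer Agilent arrays, double-stranded by primer extension on fresh or once-stripped slides. Fluorescent anti-GST detected bound protein, and masliner normalised the scans. E-scores for ungapped eight-base words, pooled with reverse complements, came from the Universal PBM Analysis Suite.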

In order of falling “PBM E-score” value:
1. GTAAACGA  0.491
2. CGTATAGC  0.483
3. CGTATAGA  0.48
4. GCCGTATA  0.48
5. CCCGTATA  0.479
6. ACCGTATA  0.478
7. CCAAACGA  0.476
8. TCAAACGA  0.471
9. ACAAACGA  0.466
10. GCAAACGA  0.462
11. TAAACGGA  0.454
12. ATAAACGG  0.434
13. ACCCTCGT  0.419
14. CGTTACGA  0.417
15. CGTACCGC  0.416
16. CTAAACGC  0.416
17. ACGACGGG  0.415
18. ACGACGTA  0.413
19. CGCCGTAC  0.408
20. GGTTACGA  0.408
21. TAAACGTA  0.407
22. CACCGTAC  0.401
23. TAAACGCA  0.399
24. CGTACCGA  0.398
25. TCGTAGCA  0.39
26. TCGTAGAA  0.39
27. GGCCGTAC  0.389
28. AGTTACGA  0.383
29. ACCGTATG  0.381
30. CTCCGTAC  0.376
31. ACGACGAA  0.375
32. AACCTCGT  0.372
33. ACGACGGA  0.37
34. ACGACGAG  0.367
35. ATCCGTAC  0.366
36. CCAAACGG  0.365
37. ACGACGTG  0.351
38. AGCCGTAC  0.346
39. ACCGTATC  0.345
40. ATAAACGC  0.344
41. CCCGTATC  0.339
42. ACGACGGC  0.333
43. ACAAACGG  0.328
44. CACCGTAA  0.32
45. CAAACGGA  0.318
46. CAAAACGA  0.31
47. CCAAACGC  0.292
48. CGCCGTAA  0.285
49. CTCCGTAA  0.285
50. CGTTACGC  0.282
51. ACGGTATA  0.274
52. CAAACGTA  0.259
53. CAAACGCA  0.258
54. GGCCGTAA  0.255
55. GCAAACGC  0.25
56. CGATATCG  0.244
57. ACAAACGC  0.225
58. CCGACGTA  0.225
59. GTAAAGCA  0.223
60. AAAGCGAG  0.217
61. AAGCGATA  0.205
62. GAAACGGA  0.199
63. GCCGTAGA  0.189
64. AAAAAACG  0.186
65. ACCGTAAG  0.185
66. ACCGTAGA  0.178
67. GTAAACTA  0.172
68. ATATGGTA  0.158
69. GGTTACCA  0.156
70. CGGTTACA  0.156
71. GCGGTATA  0.151
72. AAGCTTCG  0.145
73. AACGCAAT  0.138
74. AGTATAGA  0.137
75. CTCGAGCC  0.135
76. CGGGTATC  0.135
77. CGTGCACG  0.134
78. CGGGGCAG  0.131
79. AGTATAGC  0.128
80. AAAACGTA  0.123
81. CGTCTAGA  0.121
82. CCGTAGAA  0.118
83. CGGGGTCA  0.117
84. AAAAACGG  0.117
85. GGTATAGA  0.111
86. CTATTTAC  0.104
87. TATTCACA  0.101
88. AGTACCGC  0.1
89. AGTTACGC  0.0981
90. CACCGTAG  0.0923
91. ACCCTCGC  0.0921
92. TAACGTCA  0.0914
93. AACGCTAT  0.0885
94. GGTACCGA  0.0871
95. ACAACACT  0.0862
96. GCGTAGAA  0.0848
97. AATGTCGC  0.0832
98. AGTTACGG  0.0766
99. CGCCGTAG  0.0712
100. CCGTAGCA  0.0702
101. CCGACGAA  0.067
102. AGCTTATA  0.0662
103. AACCTCGC  0.0636
104. AACCTCGA  0.0605
105. CGATTCGA  0.0594
106. CGTTACAA  0.0563
107. GTAAACCA  0.0531
108. ATCTGTTC  0.0527
109. ACGTAGCA  0.0515
110. CCGTCGAA  0.0446
111. GCGACGGA  0.0438
112. AGTTGCGA  0.0264
113. CTAAACTC  0.0155
114. CTTCTTAA  0.0092
115. GCAAACAA  0.00753
116. CATACCGC  0.00223
117. CCGACGGA  -0.0042
118. CCCGTAGA  -0.00639
119. ATAAACTG  -0.0103
120. TAAGGCCA  -0.013
121. ACTTGGCC  -0.0135
122. TCGACGAA  -0.018
123. CATTGCGA  -0.0248
124. TATATCAA  -0.04
125. ACCAGGAC  -0.0418
126. ATCCAGCG  -0.0436
127. ATGATCCG  -0.0506
128. ATATCTAG  -0.0547
129. GAAACGCA  -0.059
130. AAAATGGC  -0.0658
131. GGCACCAA  -0.0665
132. AGTACCGA  -0.0766
133. ATCAAATC  -0.078
134. TCAAACAA  -0.0805
135. AACAGATT  -0.0821
136. TAACTGAA  -0.0941
137. ATGCTTAC  -0.0957
138. ACACTACC  -0.098
139. GGTTACTA  -0.0998
140. CACCTAGG  -0.103
141. GCCTTCGC  -0.106
142. ACCACCTC  -0.111
143. TCTCTCCA  -0.118
144. AAGAGTAG  -0.128
145. CATCTGGG  -0.133
146. GCCAGACC  -0.138
147. CAATGGCG  -0.141
148. TCAGGCAA  -0.146
149. AGTCCAAT  -0.149
150. TCAGAAAA  -0.153
151. CGCCCTAG  -0.158
152. GAACTGGC  -0.158
153. ATATAATC  -0.158
154. AGTCTATC  -0.159
155. AGACGGCA  -0.162
156. AACTGGTG  -0.163
157. ATCAGAGA  -0.167
158. AGGGGTCC  -0.168
159. AGCCGTGG  -0.17
160. CACCTCCC  -0.174
161. CTTGAAGC  -0.183
162. ACCACACC  -0.185
163. ATGCACCA  -0.188
164. GCTCATCA  -0.195
165. AAGCCAGA  -0.2
166. CACTCAGC  -0.223
167. ACCCTCGA  -0.244
168. CCTAGGAG  -0.273
169. GGCACAAC  -0.279
170. CCTATAGC  -0.286
171. AGGTTAGC  -0.3
172. CCACAGCG  -0.302
173. ACTTCTGA  -0.307

Reference: the supplement of paper PMC3334620
